IL1B secr inh: inflammasome signaling inhibition, IL-1 beta readout; THP-1 LPS/ATP IL-1B secretion, AlphaLISA, 16 h; active compounds read low; actives 4.7% (n = 360,000); activity change, % at 57.5 µM; in the data active = activity change below about -50%; inconclusive = mostly about -30% to -49%; note: % is set by controls: 0 for no effect and ±100 for the full control effect
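Secreted IL-1B measured by AlphaLISA bead assay after 16 h compound exposure of THP-1 cells; compounds (final up to 57.5 uM) added 1 h before LPS (250 ng/mL) and ATP (1.25 mM) stimulation; lower signal means less secretion.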
DT40 TDP1 no CPT: qHTS for Inhibitors of human tyrosyl-DNA phosphodiesterase 1 (TDP1): qHTS in cells in absence of CPT; DT40 Tdp1-/- hTDP1 cells, no CPT, ATP luminescence, 48 h; Potency, µM (titrated, usually from 46.2 µM), for the others: at the top dose activity change, negative = growth inhibition, most hits filed as inhibitors; actives 15% (n = 420,000); AID 686978, 2013; note: potency is the fitted concentration of half-maximal effect; % is set by controls: 0 for no effect and ±100 for the full control effect; nearly all actives have a fitted effect of over 55% in size
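DT40 Tdp1-/-;hTDP1 cells, no CPT (DMSO vehicle only), 400 cells/well; compounds pin-transferred; ≥48 hr, 37 °C; CellTiter-Glo 30 min RT dark, luminescence read.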
TDP1 block: blocks human tyrosyl-DNA phosphodiesterase 1. Q9NUW8. recombinant TDP1, AlphaScreen DNA substrate cleavage. Potency, µM (series often up to 130 µM), for inactives: top-dose activity change, negative = inhibition, actives largely listed as inhibitors. actives 0.28% (n = 350,000). AID 485290; note: potency is the fitted concentration of half-maximal effect; % is set by controls: 0 for no effect and ±100 for the full control effect; nearly all actives have a fitted effect of over 40% in size
Target sequence (Q9NUW8 whole entry, looked up): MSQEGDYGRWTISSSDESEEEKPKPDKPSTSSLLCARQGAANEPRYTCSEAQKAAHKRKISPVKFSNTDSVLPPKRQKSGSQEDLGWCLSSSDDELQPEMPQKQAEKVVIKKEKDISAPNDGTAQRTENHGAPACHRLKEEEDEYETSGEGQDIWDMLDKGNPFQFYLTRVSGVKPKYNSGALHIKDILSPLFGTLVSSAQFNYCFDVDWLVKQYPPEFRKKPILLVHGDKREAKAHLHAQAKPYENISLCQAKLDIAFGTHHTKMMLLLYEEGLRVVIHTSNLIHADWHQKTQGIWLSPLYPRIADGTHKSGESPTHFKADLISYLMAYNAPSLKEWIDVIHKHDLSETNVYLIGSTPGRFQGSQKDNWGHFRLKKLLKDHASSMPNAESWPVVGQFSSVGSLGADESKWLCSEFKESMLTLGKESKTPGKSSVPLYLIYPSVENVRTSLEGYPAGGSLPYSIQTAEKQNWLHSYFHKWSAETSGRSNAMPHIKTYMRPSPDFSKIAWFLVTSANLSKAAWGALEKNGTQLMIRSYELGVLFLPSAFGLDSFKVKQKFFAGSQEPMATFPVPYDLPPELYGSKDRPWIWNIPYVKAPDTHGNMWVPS
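Enzyme-compound mixtures sat 15 min at room temperature, followed by a 5 min reaction with 15 nM final substrate and 10 min with AlphaScreen beads. Recombinant human Tdp1 was used at 1 nM final.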
HepG2 tox: kills HepG2 cells in TGF-b inhibitor counter-screen. Potency, µM (doses to about 46.1 µM), inactives show at the highest dose activity change, negative = cytotoxicity, hits mostly cytotoxic. actives 0.76% (n = 410,000). HepG2 CAGA-GFP viability, ATP luminescence, 18 h. AID 588856; note: potency is the fitted concentration of half-maximal effect
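HepG2 CAGA-GFP cells (1000/well, DMEM with 1% FBS) received compound, then TGF-beta at 500 pg/mL final, and were incubated 18 hours at 37 degrees C. Viability was read by CellTiter-Glo luminescence. Media-only wells were set as complete cell-killing and DMSO as no toxicity.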
DT40 TDP1 CPT: DT40-hTDP1 cell growth loss with CPT. chicken DT40 Tdp1-/-;hTDP1 cells + 20 nM CPT, ATP luminescence, 48 h. Potency, µM (highest dose often 46.2 µM), inactives show at the top dose activity change, negative = growth inhibition, usual class: inhibitors. actives 12% (n = 420,000); note: potency is the fitted concentration of half-maximal effect; % is set by controls: 0 for no effect and ±100 for the full control effect; nearly all actives have a fitted effect of over 55% in size
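Chicken DT40 Tdp1-/- cells complemented with human TDP1, 400 cells/well, exposed to compounds plus 20 nM camptothecin for at least 48 h at 37 C; viability read as ATP content by CellTiter-Glo luminescence.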
TGFb SMAD3 inh: TGF-b pathway inhibition; HepG2 CAGA-GFP TGF-b/SMAD3 reporter, GFP fluorescence, 18 h; TGF-beta stimulated, 500 pg/mL final; Potency, µM (highest dose often 46.1 µM), for the others: top-dose activity, negative = inhibition, usual class: inhibitors; actives 1.2% (n = 410,000); AID 588855; note: potency is the fitted concentration of half-maximal effect; % is set by controls: 0 for no effect and ±100 for the full control effect; nearly all actives have a fitted effect of over 65% in size
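Inhibition was scored as loss of TGF-beta-induced (500 pg/mL final, 18 hours, 37 degrees C) GFP in HEPG2 cells carrying a CAGA-GFP reporter, in DMEM with 1% FBS. Well GFP was summed per cell; Activity was normalised to unstimulated and stimulated DMSO wells, then concentration-response fitting.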
* hit, by the source's call; ? = inconclusive; . = not tested or not shown; [ ] = remark or other dose. Sampled rows, rich in hits. Any-hit rate of the full collection: about 18%. Unless noted, calls come from the whole dose curve; as a rule, active = well fitted curve in the direction sought with a large enough effect; inconclusive = small, poorly fitted or top-dose-only effect, or another doubt; inactive = no such curve, though single readings can be large; an effect the other way counts as inactive or inconclusive.

SMILES	IL1B secr inh	DT40 TDP1 no CPT	TDP1 block	HepG2 tox	DT40 TDP1 CPT	TGFb SMAD3 inh
NS(=O)(=O)c1ccc(CNC(=O)Cn2nc(C(F)F)cc2C(F)F)cc1	-2	8%	-1%	7%	0%	5%
CCN(C(=O)CSc1ncn[nH]1)c1c(N)n(Cc2ccccc2)c(=O)[nH]c1=O	-1	15%	-13%	-8%	-2%	9%
C[C@H](C(=O)OCO/N=[N+](\[O-])N1CCCC1)c1cccc2ccccc12	.	.	3%	-20%	.	?
CCOC(=O)c1ccc(Nc2cc(C)nc(C)c2C(=O)OCC)cc1	25	18µM*	5%	-32%	?	-5%
CCOc1cccc(C(=O)Nc2ccc3oc(-c4ccc(C(C)(C)C)cc4)nc3c2)c1	.	2.9µM*	3%[12.3 µM]	-14%	?	15%
CCOC(=O)c1cc(N2CCCCC2)nc2ccccc12	5	?	.	0%	23µM*	-9%
CNC(=O)c1[nH]cnc1C(=O)N[C@@H](CCCCNC(=O)OC(C)(C)C)C(=O)OC(C)(C)C	2	-12%	6%	4%	?	15%
CC(=O)c1ccc(OCC(=O)N(CCC2=CCCCC2)c2c(N)n(Cc3ccccc3)c(=O)[nH]c2=O)cc1	1	?	.	-49%	23µM*	0%
CC(C)OC(=O)[C@@H]1C=C[C@H](C)[C@@H](CCCCOCc2ccccc2)O1	.	.	3%	.	.	.
CCc1nnc2c(NCCc3ccc(OC)c(OC)c3)nc3ccccc3n12	-4	16µM*	2%	-15%	?	-12%
COc1ccc(C(=O)NC(=O)COC(=O)C2COc3ccccc3O2)cc1 (stereo not drawn)	10	-25%	-2%	-6%	-14%	8%
Cc1cc(C)c(C#N)c(=N)o1	0	26µM*	0%	0%	21µM*	-25%
COc1ccccc1N1CCN(C(=O)Cc2ccc(Cl)cc2)CC1	3	-15%	.	-27%	?	-23%
CCSc1nnc(NC(=O)c2ccc3ccccc3n2)s1	8	?	10%	-18%	18µM*	?
COc1ccc(C(=O)c2oc3ccccc3c2NC(=O)COc2ccccc2)cc1	.	?	0%[12.3 µM]	0%	6%	-3%
COc1ccc(/C=C2\SC(=S)N(CC(=O)OCC(=O)Nc3ccc(C)cc3Cl)C2=O)cc1	-6	-24%	.	-3%	-20%	19%
CC(CC(=O)NCc1ccco1)S(=O)(=O)c1ccc2c(c1)CCN2C(=O)C1CC1 (stereo not drawn)	12	?	1%	4%	18µM*	-6%
O=C(Nc1ccn(CCCNC2CCN(Cc3ccccc3)CC2)c(=O)n1)OCc1ccccc1	-18	18µM*	.	6.3µM*	?	-1%
CCC1CCc2sc(C(=O)NCc3ccccn3)cc2C1 (stereo not drawn)	-11	10µM*	2%	-27%	15µM*	-10%
CC(NC(=O)Cn1cc([N+](=O)[O-])cn1)c1ccc(C(C)(C)C)cc1 (stereo not drawn)	16	?	.	-20%	?	?
CCC(C(=O)OCc1cc(=O)n2nc(CCOC)sc2n1)c1ccccc1 (stereo not drawn)	.	?	1%	-50%	?	12%
Cc1ccc(C)c(N(C(=O)c2csnn2)C(C(=O)NC2CCCCC2)c2ccccn2)c1 (stereo not drawn)	8	-22%	-2%	-7%	4%	-17%
COc1ccc(CCNC(=O)c2cnc3sc(N4CCCCC4)nn3c2=O)cc1OC	.	?	3%	-17%	23µM*	0%
COc1ccc(C(CNC(=O)c2ccc(-c3nc4ccccc4s3)o2)N2CCCC2)cc1 (stereo not drawn)	-16	21µM*	3%	-30%	23µM*	-5%
COc1ccc(/C=C/C(=O)NNC(=O)c2cc(C)oc2C)cc1	-58*	-18%	.	22%	22%	3%
SMILES	IL1B secr inh	DT40 TDP1 no CPT	TDP1 block	HepG2 tox	DT40 TDP1 CPT	TGFb SMAD3 inh
COc1cc(N/N=C(\C)c2ccc(O)c(C)c2)nc(-c2ccccc2)n1	-59*	?	0%	-128%	?	?
Cc1ccc2c(CN(C)Cc3ccccc3)cc(=O)oc2c1C	2	15µM*	.	1%	-22%	-6%
CCCCN(C(=O)c1ccc(S(=O)(=O)N(C)C)cc1)c1nc2ccccc2s1	15	2%	-8%	13%	-8%	-8%
CC(NC(=O)CN(c1cccc(C(F)(F)F)c1)S(C)(=O)=O)c1ccccc1 (stereo not drawn)	-1	?	.	-2%	?	-18%
CSc1ccc(CN2C(=O)C(C)Oc3c(C(C)=O)cccc32)cc1 (stereo not drawn)	0	?	.	-27%	?	-9%
COc1ccc(CCNC(=O)C(=O)NCC2CCCN2S(=O)(=O)c2ccccc2)cc1 (stereo not drawn)	-30	18µM*	1%	-13%	21µM*	-18%
O=C(Nn1c(-c2ccccc2)nc2ccccc2c1=O)C1CCC1	0	7%	0%	0%	-1%	-6%
CCOC(=O)N1CCc2c(sc3c2c(=O)n(Cc2ccccc2)c(=O)n3Cc2cccc(Cl)c2)C1	.	21µM*	4%	-5%	10µM*	-33%
CCOC(=O)c1cnc2c(OC)cccc2c1N1CCN(c2ccccc2OC)CC1	-97*	13µM*	11%	-33%	?	?
CC(c1ccncn1)N(C)Cc1nc(-c2ccc(C(F)(F)F)cc2)no1 (stereo not drawn)	0	?	0%	-39%	18µM*	-25%
CN1CCN(c2nc(-c3ccc(Cl)s3)cs2)CC1	-16	?	4%	-73%	2%	0%
CC1Cc2cc(S(=O)(=O)CCC(=O)NCc3ccco3)ccc2N1C(=O)C1CC1 (stereo not drawn)	0	2.9µM*	3%	-31%	6.5µM*	-4%
CC(C)N1CC=C2C(C#N)=C(N)C(C#N)(C#N)C(c3ccccc3)C2C1 (stereo not drawn)	0	14µM*	11%	-24%	?	19%
CC1Cc2cc(S(=O)(=O)N3CCC(C(N)=O)CC3)ccc2N1C(=O)C1CC1 (stereo not drawn)	4	-1%	1%	-13%	-12%	-23%
Cc1cc(C)cc(Nc2cc(-c3ccccc3)nc(C)n2)c1	.	8.2µM*	-5%	-44%	9.2µM*	?
Cc1cccc(NC(=O)c2ccc(OCc3c(C)noc3C)cc2)n1	53	13µM*	0%	-25%	?	-3%
COc1ccccc1CNC(=O)COC(=O)/C=C/c1ccc2ccccc2n1	?	?	-2%	-2%	?	14%
O=c1[nH]c(=O)n(C2CCCCC2)c(O)c1C1=Nc2ccccc2SC(c2ccc(Cl)cc2)C1 (stereo not drawn)	.	-15%	6%	-5%	-12%	23%

Screening results: PubChem BioAssay, National Center for Advancing Translational Sciences (NCATS)
